# Assay results taken from PubChem BioAssay (NCATS).
# Results filed as inconclusive are left out. A call without a number means that no potency is given here. Active and inactive are the calls of the source. The call rests on the fitted dose curve; in most records, active means well fitted cell-killing curve with a large enough effect; inconclusive means small, poorly fitted or top-dose-only effect; inactive means flat fitted curve, though single readings scatter.
# Assay: Cell Viability - LYMP2-021 (AID 974);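 further: compound exposure lasts 24 hours at 37 °C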
# Details: LYMP2-021 lymphoblastoid cells viability; series mostly up to 92.2 µM
# Summary of the method: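 Concentration-response cytotoxicity in a human lymphoblastoid line: 24 hr treatment at 37 C in complete culture medium, tetraoctylammonium bromide as positive control, luminescent ATP quantitation as viability measure.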
# Further: nearly all actives have a fitted effect of over 55% in size.
# Potency means the concentration at half of the fitted maximal effect.
row,Compound,Potency
1,Nc1ccc2cc3ccccc3cc2c1,inactive
2,CN(C)c1ccc(C2(c3ccc(N(C)C)cc3)OC(=O)c3cc(N(C)C)ccc32)cc1,inactive
3,Cc1cc(Nc2ccc(O)cc2)ccc1N,50.1 µM (active)
4,CO[C@H]1/C=C/O[C@@]2(C)Oc3c(C)c(O)c4c(O)c(c5c(c4c3C2=O)NC2(CCN(CC(C)C)CC2)N=5)=NC(=O)/C(C)=C\C=C\[C@H](C)[C@H](O)[C@@H](C)[C@@H](O)[C@@H](C)[C@H](OC(C)=O)[C@@H]1C,inactive
5,Cc1cc(O)c(C(C)(C)C)cc1Sc1cc(C(C)(C)C)c(O)cc1C,31.6 µM (active)
6,C=C(C)c1ccccc1,inactive
7,O=C1OC2(c3cc(Br)c(O)c(Br)c3Oc3c2cc(Br)c(O)c3Br)c2c(Cl)c(Cl)c(Cl)c(Cl)c21,inactive
8,C=CC(=O)OCCOCCOC(=O)C=C,15.8 µM (active)
9,C/C=C1\C(=O)C[C@H]2[C@@H]3CCC4=CC(=O)CC[C@]4(C)[C@H]3CC[C@]12C,inactive
10,O=C1OC(O)C(C(Cl)Cl)=C1Cl (stereo unspecified),20 µM (active)
11,CNc1ccc(O)cc1,3.98 µM (active)
12,CC(=O)Nc1ccc(C(=O)CCl)cc1,5.01 µM (active)
13,CCC(C)Nc1ccc(NC(C)CC)cc1 (stereo unspecified),3.98 µM (active)
14,O=C=Nc1ccc(Cc2ccc(N=C=O)cc2)cc1,inactive
15,c1ccc2c(c1)ccc1cc3c(ccc4ccccc43)cc12,inactive
16,c1ccc2c(c1)-c1cccc3c1c-2cc1ccccc13,inactive
17,O=[N+]([O-])c1cc([N+](=O)[O-])c2ccc(S(=O)(=O)O)cc2c1O,inactive
18,O=Cc1ccc(Cl)c(Cl)c1,inactive

# Assay: Cell Viability - LYMP2-023 (AID 975);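 further: cells exposed to compound for 24 hours at 37 °C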
# Details: LYMP2-023 lymphoblastoid cell viability; series mostly up to 92.2 µM
# Summary of the method: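 Concentration-dependent drop in intracellular ATP measures acute cytotoxicity in a human lymphoblastoid line treated for 24 hours in complete culture medium. AC50 values are taken from Hill-equation fits of qHTS data.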
row,Compound,Potency
1,Nc1ccc2cc3ccccc3cc2c1,inactive
2,CN(C)c1ccc(C2(c3ccc(N(C)C)cc3)OC(=O)c3cc(N(C)C)ccc32)cc1,inactive
3,Cc1cc(Nc2ccc(O)cc2)ccc1N,50.1 µM (active)
4,CO[C@H]1/C=C/O[C@@]2(C)Oc3c(C)c(O)c4c(O)c(c5c(c4c3C2=O)NC2(CCN(CC(C)C)CC2)N=5)=NC(=O)/C(C)=C\C=C\[C@H](C)[C@H](O)[C@@H](C)[C@@H](O)[C@@H](C)[C@H](OC(C)=O)[C@@H]1C,inactive
5,Cc1cc(O)c(C(C)(C)C)cc1Sc1cc(C(C)(C)C)c(O)cc1C,50.1 µM (active)
6,C=C(C)c1ccccc1,inactive
7,O=C1OC2(c3cc(Br)c(O)c(Br)c3Oc3c2cc(Br)c(O)c3Br)c2c(Cl)c(Cl)c(Cl)c(Cl)c21,inactive
8,C=CC(=O)OCCOCCOC(=O)C=C,25.1 µM (active)
9,C/C=C1\C(=O)C[C@H]2[C@@H]3CCC4=CC(=O)CC[C@]4(C)[C@H]3CC[C@]12C,inactive
10,O=C1OC(O)C(C(Cl)Cl)=C1Cl (stereo unspecified),20 µM (active)
11,CNc1ccc(O)cc1,7.94 µM (active)
12,CC(=O)Nc1ccc(C(=O)CCl)cc1,7.94 µM (active)
13,CCC(C)Nc1ccc(NC(C)CC)cc1 (stereo unspecified),6.31 µM (active)
14,O=C=Nc1ccc(Cc2ccc(N=C=O)cc2)cc1,inactive
15,c1ccc2c(c1)ccc1cc3c(ccc4ccccc43)cc12,inactive
16,c1ccc2c(c1)-c1cccc3c1c-2cc1ccccc13,inactive
17,O=[N+]([O-])c1cc([N+](=O)[O-])c2ccc(S(=O)(=O)O)cc2c1O,inactive
18,O=Cc1ccc(Cl)c(Cl)c1,inactive
